The text below walks through data of PubChem BioAssay (NCI).

The structures appear in SMILES notation. About 79,000 compounds went through this panel and 15% of them were active in at least one assay; those are over-represented in the sample as a whole. Values without a mark were called inactive. Activity calls are given as the source filed them. Cut-off read from the data, not from the text of the source: active = growth inhibition above about 70%; inactive = the rest.

Experiment [1] can be described thus: NCI Yeast Anticancer Drug Screen. Data for the rad50 strain (AID 155).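 Note: 0% = growth of vehicle-only cultures of the same strain.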 Particulars: S. cerevisiae rad50 strain growth inhibition; at 50.0 µM; stronger effect = higher value. A digest of the protocol: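 Growth of the mutant yeast was measured after compound exposure and referenced to vehicle-treated cultures.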
Experiment [2] can be described thus: NCI Yeast Anticancer Drug Screen. Data for the mec2-1 strain (AID 157). Particulars: S. cerevisiae mec2-1 strain, at 50.0 µM, stronger effect = higher value. Summed up:
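mec2-1 yeast strain, carrying an alteration in DNA damage repair or cell cycle control, was exposed to compounds; growth inhibition was measured relative to vehicle-treated controls.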

Experiment [3] can be described thus: NCI Yeast Anticancer Drug Screen. Data for the sgs1 mgt1 strain (AID 161).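 Note: 0% = growth of cultures given vehicle only.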 The settings on record: S. cerevisiae sgs1 mgt1 strain, at 50.0 µM, stronger effect = higher value. Summed up:
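Percent growth inhibition was derived by comparing compound-exposed mutant yeast with vehicle-exposed cultures. The strain carries alterations in DNA damage repair.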

A short description of experiment [4]: NCI Yeast Anticancer Drug Screen. Data for the cln2 rad14 strain (AID 165).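 Note: 0% = growth equal to vehicle treated cultures.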 The settings on record: S. cerevisiae cln2 rad14 strain, at 50.0 µM, stronger effect = higher value. A digest of the protocol:
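Yeast carrying cln2 and rad14 alterations (cell cycle control and DNA damage repair) were exposed to compounds. Growth inhibition was measured against vehicle-treated controls.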

Experiment [5] can be described thus: NCI Yeast Anticancer Drug Screen. Data for the bub3 strain (AID 167). The settings on record: S. cerevisiae bub3 mutant strain, at 50.0 µM, stronger effect = higher value. Summed up:
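Whole-cell yeast assay. The mutant strain was incubated with compounds, and growth inhibition was determined by comparison with vehicle-treated cells.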

A short description of experiment [6]: NCI Yeast Anticancer Drug Screen. Data for the mlh1 rad18 strain (AID 175). The settings on record: S. cerevisiae mlh1 rad18 strain growth inhibition; at 50.0 µM; stronger effect = higher value. A digest of the protocol: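 Growth inhibition of the yeast strain was measured after compound exposure and expressed relative to vehicle-treated controls. The strain carries defined defects in DNA damage repair.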

For the molecule `COc1ccc(C2CCCCCC2OS(=O)(=O)c2ccc(C)cc2)c(OC)c1OC` (stereo not given), the growth inhibition is 1.75% in experiment [1]; -4.55% in experiment [2]; -7.15% in experiment [3]; -14.8% in experiment [4]; 8.45% in experiment [5]; -9% in experiment [6].
As for `Cc1ccc(C(C)C)cc1O`, the growth inhibition was 17.6% in experiment [1]; 9.5% in experiment [2]; 19.1% in experiment [3]; 27% in experiment [4]; 13.7% in experiment [5]; 32.4% in experiment [6].
On to `COc1ccc2nc3c(Cl)cccc3c(Cl)c2c1`, for which the growth inhibition was 28.4% in experiment [1]; 38.5% in experiment [2]; 3.4% in experiment [3]; 4.6% in experiment [4]; 7.35% in experiment [5]; 81.5% (active) in experiment [6].
For `Cc1ccc(C)c(NC(=O)Nc2ccc(Nc3ccccc3)cc2)c1`, the growth inhibition in experiment [1] is -6.3%; in experiment [2], 12.8%; in experiment [3] it was 15.8%; in experiment [4] it was -18.4%; in experiment [5] it was 17.1%; in experiment [6] it was 33%.
For `COC(=O)N1C(c2ccccc2)(c2ccccc2)CS1(=O)=O`, the growth inhibition is 15.2% in experiment [1]; 10.1% in experiment [2]; 9.3% in experiment [3]; 15.6% in experiment [4]; 11.8% in experiment [5]; 5.25% in experiment [6].
With `C[C@H]1C(=O)OCN1C(=O)OCc1ccccc1`, the growth inhibition was 0.05% in experiment [1]; 16.4% in experiment [2]; 12.3% in experiment [3]; -6% in experiment [4]; 12.6% in experiment [5]; -0.5% in experiment [6].
Regarding `CCC(CC)(CC#N)C1CCCCC1`, the growth inhibition was -0.8% in experiment [1]; -0.35% in experiment [2]; -0.6% in experiment [3]; -13.8% in experiment [4]; -3.15% in experiment [5]; -8.2% in experiment [6].
Take `Cc1cccc(O)c1C(=O)O`: the growth inhibition in experiment [1] is -8.15%; in experiment [2] it was -12%; in experiment [3] it was -15.6%; in experiment [4] it was -9.45%; in experiment [5] it was 9.05%; in experiment [6], -0.25%.
Turning to `O=C(NC(Cc1c[nH]c2ccccc12)C(=O)O)C(=O)c1c[nH]c2ccccc12` (stereo not given), the growth inhibition in experiment [1] is -9.9%; in experiment [2], -14.6%; in experiment [3], 27.5%; in experiment [4], 0.9%; in experiment [5], 15.2%; in experiment [6], 4.2%.
Consider `CC(=O)C(c1ccccc1)N(CCO)Cc1ccccc1` (stereo not given), for which the growth inhibition in experiment [1] is 8.15%; in experiment [2] it was -6%; in experiment [3] it was -5.9%; in experiment [4], 28.6%; in experiment [5], 7.45%; in experiment [6], 1.8%.
As for `CC12CCCCC1CC(=O)/C(=C\O)C2` (stereo not given), the growth inhibition in experiment [1] was 12.7%; in experiment [2], 15.1%; in experiment [3], 17.9%; in experiment [4] it was -29.1%; in experiment [5], -11.3%; in experiment [6], 14%.
Regarding `CCC(O)C(C)CO` (stereo not given), the growth inhibition in experiment [1] was 11.8%; in experiment [2], 5.05%; in experiment [3], 19.3%; in experiment [4], -72.8%; in experiment [5], 7.8%; in experiment [6], -46.9%.
In the case of `O=C(O)Cc1c(-c2ccc([N+](=O)[O-])cc2)c(=O)oc2cc(O)ccc12`, the growth inhibition in experiment [1] was 28.4%; in experiment [2] it was 4.15%; in experiment [3] it was 9%; in experiment [4], 20.1%; in experiment [5], 41%; in experiment [6] it was 11.7%.
`O=C1NC(=O)/C(=C\c2cccc(Br)c2)N1`: the growth inhibition is -7.95% in experiment [1]; 4.15% in experiment [2]; -12.1% in experiment [3]; 6.8% in experiment [4]; 24.5% in experiment [5]; 8.85% in experiment [6].
For `CCOC(=S)Sc1ccc2c(c1)-c1ccc(F)cc1C2=O`, the growth inhibition in experiment [1] is 7%; in experiment [2], 6.3%; in experiment [3] it was 2.1%; in experiment [4], 10.2%; in experiment [5], -3.85%; in experiment [6], -1.65%.
`c1ccc(CNc2ncccn2)nc1`: the growth inhibition in experiment [1] is 21.8%; in experiment [2], 7.45%; in experiment [3] it was 40.7%; in experiment [4], 7.35%; in experiment [5], -10%; in experiment [6] it was 11.4%.
Take `CC(C)CCCC(C)C1CCC2C3=CCC4CC(=O)CCC4(C)C3CCC21C` (stereo not given): the growth inhibition in experiment [1] is 30.9%; in experiment [2] it was -10.9%; in experiment [3], 4.65%; in experiment [4], 4.35%; in experiment [5], -1.2%; in experiment [6], 4.5%.
In the case of `CC(=O)Oc1c(Br)cc(C(=O)c2ccccc2C(=O)c2cc(Br)c(OC(C)=O)c(Br)c2)cc1Br`, the growth inhibition in experiment [1] is 13.9%; in experiment [2] it was 25.5%; in experiment [3], 21.6%; in experiment [4] it was -16.3%; in experiment [5] it was 11.9%; in experiment [6] it was 13.7%.
With `COc1cc(Br)c(C=Nc2cccc3ccc(OS(=O)(=O)c4ccc([N+](=O)[O-])cc4)cc23)cc1OC`, the growth inhibition in experiment [1] is 7.6%; in experiment [2], -16.6%; in experiment [3] it was 0.65%; in experiment [4], 4.3%; in experiment [5] it was 5.5%; in experiment [6], 15.6%.
As for `CC1CCS(=O)(=O)C1` (stereo not given), the growth inhibition in experiment [1] was -12.8%; in experiment [2], -23.1%; in experiment [3] it was -35.9%; in experiment [4], 6.8%; in experiment [5] it was -8.4%; in experiment [6], -10.1%.
